# Screening results: PubChem BioAssay, The Scripps Research Institute Molecular Screening Center
# Hits are enriched below; roughly 2.3% of the tested compounds scored in any of these assays.
# CHO-K1 Ca antag = nonselective inhibitor or artifact in parental CHO-K1 cells. ATP-induced calcium, Fluo-8 fluorescence. inhibition, % at 3 µM. 360,000 compounds, 0.6% hits;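 active means inhibition above a per-plate cutoff, the plate's mean sample inhibition plus 3 SD, cut at about 24% in these data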;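 further: 0% = DMSO plus EC80 ATP and 100% = DMSO alone without ATP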
# CHRM1 agonist = agonists of human M1 muscarinic receptor. CHO-K1 hM1, Fluo-8 calcium fluorescence, agonist mode; 0% DMSO, 100% acetylcholine EC100. activation, % at 3 µM. 360,000 compounds, 0.33% hits. AID 588814;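 active means activation above the run's mean compound activation plus 3 SD, cut at about 16% in these data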;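 further: peak over basal fluorescence ratio within a 140 s kinetic read after compound addition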
# Target sequence (P11229 whole entry, looked up): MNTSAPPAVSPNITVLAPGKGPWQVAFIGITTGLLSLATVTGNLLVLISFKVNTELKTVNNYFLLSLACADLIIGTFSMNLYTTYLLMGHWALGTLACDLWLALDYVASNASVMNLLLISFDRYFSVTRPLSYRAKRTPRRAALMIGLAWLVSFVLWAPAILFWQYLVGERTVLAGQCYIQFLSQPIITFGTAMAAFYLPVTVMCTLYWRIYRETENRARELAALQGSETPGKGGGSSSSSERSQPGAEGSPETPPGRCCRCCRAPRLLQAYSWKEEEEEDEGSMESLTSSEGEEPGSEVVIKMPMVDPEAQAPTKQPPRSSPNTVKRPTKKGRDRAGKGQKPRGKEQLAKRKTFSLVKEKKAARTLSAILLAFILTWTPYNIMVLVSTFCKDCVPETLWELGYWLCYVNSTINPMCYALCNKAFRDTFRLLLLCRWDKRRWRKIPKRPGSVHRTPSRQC
# CHO-K1 Ca ag = nonselective activator or artifact in parental CHO-K1 cells. 360,000 compounds, 0.48% hits. activation, % at 3 µM. Fluo-8 calcium fluorescence; scaled to maximal ATP response, vehicle zero; in the data active means activation above about 15%;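 further: untransfected CHO-K1 host cells lacking M1 receptor as counterscreen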
# CHRM1 antagonist = blocks human M1 muscarinic receptor; P11229; CHO-K1 hM1, Fluo-8 calcium fluorescence, ACh EC80 antagonist; inhibition, % at 3 µM; 360,000 compounds, 1.3% hits; AID 588852;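 active means percent inhibition above its own plate's cutoff, namely the mean of that plate's compound wells plus 3 SD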;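 further: peak over basal fluorescence ratio during 140 s after agonist addition; 0% = ACh EC80 plus DMSO and 100% = DMSO alone without agonist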
# CHO-K1 Ca PAM = nonselective activator or artifact in parental CHO-K1 calcium assay; activation, % at 3 µM; ATP EC20, Fluo-8 calcium fluorescence; 0% at ATP EC20, 100% at ATP max; 360,000 compounds, 0.02% hits;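 active means activation above the run cutoff, the mean activation of all test compounds plus 3 SD, cut at about 40% in these data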;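 further: peak over basal fluorescence ratio in a 140 s read after ATP addition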
# M1 PAM = positive allosteric modulators of human M1 muscarinic receptor; P11229; CHO-K1 hM1, Fluo-8 calcium fluorescence, ACh EC20; 0% = ACh EC20, 100% = maximal ACh; activation, % at 3 µM; 360,000 compounds, 0.088% hits; AID 588819; in the data active means activation above about 19%, passing the limit was not always enough
# Active calls of the source: *.
SMILES,CHO-K1 Ca antag,CHRM1 agonist,CHO-K1 Ca ag,CHRM1 antagonist,CHO-K1 Ca PAM,M1 PAM
COc1ccccc1NC(=O)CN(c1ccccc1C)S(C)(=O)=O,-10,-3,1,-19,23,13
COc1ccc(/C=C/C(=O)OCC(=O)Nc2cc(C(N)=O)cc(C(N)=O)c2)cc1,25*,-7,11,-8,-15,11
CN1CCN(c2ncnc3c2ncn3[C@H]2CN(Cc3ccc(F)cc3)C[C@@H](CO)O2)CC1,25*,-3,0,22,-13,-9
C=C1C(C(=O)Nc2ccc(OC)cc2)C1C(=O)Nc1ccc(OC)cc1 (stereo not drawn),1,-3,0,25*,-13,-4
CCOc1ccc2nc(N(CCN(CC)CC)C(=O)c3ccc([N+](=O)[O-])cc3)sc2c1,-19,-7,1,44*,26,-6
Cc1cc(C)n2nc(SCC(=O)NC3CCCC(C)C3C)nc2n1 (stereo not drawn),2,9,0,-2,-9,24
CN(C)CCNC(=O)c1nn(C)c2c1CCc1ccccc1-2,1,-8,8,13,8,-3
O=c1[nH]nc(Cc2ccc(-c3cccc(Cl)c3)o2)c2ccccc12,24*,-3,0,19,-9,-3
COc1ccc(S(=O)(=O)N2CCOCC2)cc1NC(=O)c1ccc(S(=O)(=O)N2CCCCC2)cc1,-15,-8,0,-10,-15,6
O=C(NCCN1CCOCC1)C1CCC(=O)N1Cc1ccccc1Cl (stereo not drawn),-7,-5,0,-13,19,7
COc1ccc(NC(=O)C2CCCCN2S(=O)(=O)c2ccc(F)cc2)c(OC)c1 (stereo not drawn),27*,-2,0,-3,-4,9
OC(c1cc(C(F)(F)F)nc2c(C(F)(F)F)cccc12)C1CCCCN1 (stereo not drawn),20,-2,2,-20,-3,5
CN(C(=O)COc1ccccc1C(=O)NCCOc1ccccc1)c1ccccc1,25*,-2,11,50*,1,-22
COc1cccc(NC(=O)c2ccc(-n3cnnn3)cc2)c1,-12,-6,3,-13,11,9
Nc1nonc1-n1nnc(C(=O)N/N=C/c2cccs2)c1-c1ccc2c(c1)OCO2,-31,43*,42*,-7,20,9
OC(CC#CCN1CCOCC1)(c1ccccc1)c1ccccc1,-2,-9,0,-10,5,5
Cc1c(C(=O)NCc2ccc3c(c2)OCO3)oc2ccc(S(=O)(=O)N3CCCCC3)cc12,6,-2,8,28*,-1,-16
COC(=O)c1c(C(=O)OC)c(-c2ccccc2)n2c1CS(=O)(=O)C2,26*,-1,0,-1,-6,1
O=C(Nc1ccc2c(c1)OCO2)c1n[nH]c(=O)c2ccccc12,-12,0,1,-5,18,7
Cc1ccc(-n2cc(-c3ccccc3)c3c(N4CCOCC4)ncnc32)cc1,7,-3,4,43*,-4,-12
Cc1ccc(S(=O)(=O)N2CCOCC2)cc1NC(=O)CSc1nnnn1C1CC1,-8,-4,0,-6,3,2
CCCCc1ccc(N/C(N)=N/c2nc(C)cc(C)n2)cc1,46*,35*,42*,83*,-28,-28
COCCN(C(=O)c1csnn1)C(C(=O)NC1CCCC1)c1ccccc1F (stereo not drawn),-5,-2,0,-3,4,1
C[N+](C)(C)CCCCCCC(=O)/C=N/O,21,36*,0,5,-8,-11
Cc1ccc(NC(=O)CSCC(=O)N(C)CC(=O)Nc2ccccc2C(F)(F)F)cc1,-6,-1,0,-14,-22,2
COc1cccc(C(=O)c2c(C)c(CCC#N)n3ccccc23)c1,4,-5,25*,-8,8,9
Cc1nn(C(C)C(=O)NCCCN2CCCCCC2)c(=O)c2c1sc1ccccc12 (stereo not drawn),-20,-6,0,55*,27,-21
